From PubChem BioAssay (NCI)
About 83,000 compounds went through this panel and 20% of them were active in at least one assay; those are over-represented in the sample as a whole.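 Growth was measured after 48 h exposure to one concentration of compound in 96-well plates. Values under 10 count as active.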 Active and inactive are the calls of the source.

Tests used:
Assay in all cases: NCI-60 one-dose screen, 48 h (100 = growth as untreated, 0 = no growth, -100 = all killed)
Conditions in all cases: 10 µM unless noted
SR leukemia = test system: SR leukemia
RPMI-8226 leukemia = test system: RPMI-8226 leukemia
OVCAR-8 ovarian = test system: OVCAR-8 ovarian
OVCAR-5 ovarian = test system: OVCAR-5 ovarian
OVCAR-4 ovarian = test system: OVCAR-4 ovarian
SK-OV-3 ovarian = test system: SK-OV-3 ovarian
OVCAR-3 ovarian = test system: OVCAR-3 ovarian
HS 578T breast = test system: HS 578T breast
NCI/ADR-RES ovarian = test system: NCI/ADR-RES ovarian
T-47D breast = test system: T-47D breast
BT-549 breast = test system: BT-549 breast
MDA-MB-435 melanoma = test system: MDA-MB-435 melanoma
SW-620 colon = test system: SW-620 colon
MCF7 breast = test system: MCF7 breast
HCT-116 colon = test system: HCT-116 colon
HCC-2998 colon = test system: HCC-2998 colon
KM12 colon = test system: KM12 colon
IGROV1 ovarian = test system: IGROV1 ovarian

Measured: growth

O=C1C2=C(C(=O)c3c(O)ccc(O)c31)N(c1cccnc1)Cc1ccccc1O2
active: SR leukemia -10.1% | RPMI-8226 leukemia -8.47% | OVCAR-8 ovarian 2.92% | OVCAR-5 ovarian -39.6% | OVCAR-4 ovarian -95% | OVCAR-3 ovarian -89.5% | T-47D breast -28.4% | BT-549 breast -54.1% | MDA-MB-435 melanoma -14.2% | SW-620 colon -45.9% | MCF7 breast -18% | HCT-116 colon -71% | HCC-2998 colon -31.2% | KM12 colon -4.03%
inactive: SK-OV-3 ovarian 53.8% | HS 578T breast 26.1% | NCI/ADR-RES ovarian 13.4%

COc1ccc2c(c1)C(=O)/C(=C/c1ccc(O)cc1)O2
inactive: SR leukemia 74.1% | RPMI-8226 leukemia 35.1% | OVCAR-8 ovarian 93.1% | OVCAR-5 ovarian 103% | OVCAR-4 ovarian 85.2% | SK-OV-3 ovarian 104% | OVCAR-3 ovarian 48.7% | HS 578T breast 73.5% | NCI/ADR-RES ovarian 104% | T-47D breast 59.8% | MDA-MB-435 melanoma 93.2% | MCF7 breast 22.8% | HCC-2998 colon 114% | KM12 colon 101%
active: SW-620 colon 9.11% | HCT-116 colon 8.95%

COc1cc2oc(-c3cccc(NC(=O)Nc4ccc5c(c4)OCO5)c3)cc(=O)c2c(OC)c1OC
active: RPMI-8226 leukemia -1.59%
inactive: SR leukemia 33.3% | OVCAR-8 ovarian 44.3% | OVCAR-5 ovarian 118% | OVCAR-4 ovarian 69.1% | IGROV1 ovarian 62.5% | OVCAR-3 ovarian 56% | HS 578T breast 59.4% | NCI/ADR-RES ovarian 57.6% | BT-549 breast 59.8% | MDA-MB-435 melanoma 68.7% | SW-620 colon 57.3% | MCF7 breast 65.1% | HCT-116 colon 50.2% | HCC-2998 colon 59.2% | KM12 colon 48.5%

C=C1C(=O)O[C@H]2[C@H]1CC/C(COC(=O)NCCc1ccc(Br)cc1)=C\CC[C@@]1(C)O[C@@H]21
active: SR leukemia -4.11% | RPMI-8226 leukemia 2.82% | OVCAR-8 ovarian 7.1% | OVCAR-3 ovarian -71.8% | T-47D breast -21% | BT-549 breast -9.87% | SW-620 colon -55.6% | MCF7 breast 4.4% | HCT-116 colon -72.1%
inactive: OVCAR-5 ovarian 39.6% | OVCAR-4 ovarian 30% | SK-OV-3 ovarian 97.2% | HS 578T breast 22.9% | NCI/ADR-RES ovarian 58.4% | MDA-MB-435 melanoma 23.9% | HCC-2998 colon 71.1% | KM12 colon 55.4%

CCNC(=O)CCCCC(=O)c1c(C)[nH]c(/C=C2\N=C(c3ccc[nH]3)C=C2OC)c1C
active: OVCAR-8 ovarian -38.3% | OVCAR-4 ovarian -59.4% | OVCAR-3 ovarian -77.9% | T-47D breast -46.3% | BT-549 breast -36.1% | MDA-MB-435 melanoma -18.4% | SW-620 colon -65.4% | MCF7 breast -17.4% | HCT-116 colon -100% | KM12 colon -56.9%
inactive: SR leukemia 45.6% | RPMI-8226 leukemia 51.6% | OVCAR-5 ovarian 66.3% | SK-OV-3 ovarian 57.7% | HS 578T breast 54.9% | NCI/ADR-RES ovarian 15.4% | HCC-2998 colon 48.6%

CCN1C(=O)N(CC)C2Nn3c(s/c(=C4\C(=O)N(C5CCCC5)c5ccccc54)c3=O)=NC21 (stereo unspecified)
active: MDA-MB-435 melanoma -15.9%
inactive: SR leukemia 34.8% | RPMI-8226 leukemia 54.1% | OVCAR-8 ovarian 60.2% | OVCAR-5 ovarian 77.5% | OVCAR-4 ovarian 55.7% | IGROV1 ovarian 67.3% | OVCAR-3 ovarian 40.8% | HS 578T breast 62% | NCI/ADR-RES ovarian 10.9% | BT-549 breast 79.3% | SW-620 colon 53.9% | MCF7 breast 45.7% | HCT-116 colon 19.8% | HCC-2998 colon 91.8% | KM12 colon 23.8%

COc1cccc(-c2nc3sccn3c2-c2ccnc(NCCCNS(=O)(=O)c3ccc(F)cc3)n2)c1
inactive: SR leukemia 28.9% | RPMI-8226 leukemia 17.4% | OVCAR-8 ovarian 17.3% | OVCAR-5 ovarian 116% | OVCAR-4 ovarian 25.2% | IGROV1 ovarian 34.6% | OVCAR-3 ovarian 37.4% | HS 578T breast 57.3% | NCI/ADR-RES ovarian 15.5% | BT-549 breast 29.6% | MDA-MB-435 melanoma 25.2% | SW-620 colon 58.4% | MCF7 breast 39.9% | HCT-116 colon 19.9% | HCC-2998 colon 82.4% | KM12 colon 22.1%
active: T-47D breast -8.19%

COc1cc(-c2csc(NC(=O)c3cc(C(F)(F)F)cc(C(F)(F)F)c3)n2)cc(OC)c1OC
inactive: SR leukemia 40.4% | RPMI-8226 leukemia 14.1% | OVCAR-8 ovarian 25.5% | OVCAR-5 ovarian 60.1% | OVCAR-4 ovarian 23.4% | IGROV1 ovarian 46% | OVCAR-3 ovarian 10.6% | HS 578T breast 35.1% | NCI/ADR-RES ovarian 16.2% | BT-549 breast 18.7% | MDA-MB-435 melanoma 28.6% | MCF7 breast 18.4% | HCT-116 colon 14.4% | KM12 colon 22.1%
active: T-47D breast -15.9%

COc1ccc(/C=C/c2cc(N3CCOCC3)c3cc(F)c(F)cc3n2)cc1OC
inactive: SR leukemia 16.2% | RPMI-8226 leukemia 43.2% | OVCAR-8 ovarian 28.6% | OVCAR-5 ovarian 65.5% | OVCAR-4 ovarian 35.8% | SK-OV-3 ovarian 55.5% | HS 578T breast 74.7% | BT-549 breast 45.2% | MDA-MB-435 melanoma 51% | SW-620 colon 45.8% | MCF7 breast 22.1% | HCT-116 colon 24.5% | HCC-2998 colon 29% | KM12 colon 33.3%
active: NCI/ADR-RES ovarian 4.66%

CCCCn1c(=O)c(C2CNC(=O)c3ccccc3N2)cc2ccccc21 (stereo unspecified)
inactive: SR leukemia 102% | RPMI-8226 leukemia 109% | OVCAR-8 ovarian 114% | OVCAR-5 ovarian 96.3% | OVCAR-4 ovarian 103% | SK-OV-3 ovarian 97.2% | HS 578T breast 94.6% | NCI/ADR-RES ovarian 100% | T-47D breast 93.7% | BT-549 breast 97.8% | MDA-MB-435 melanoma 105% | SW-620 colon 99.2% | MCF7 breast 99.6% | HCT-116 colon 94.9% | HCC-2998 colon 108% | KM12 colon 101%

c1ccn2nnnc2c1
inactive: SR leukemia 96.5% | RPMI-8226 leukemia 102% | OVCAR-8 ovarian 105% | OVCAR-5 ovarian 105% | OVCAR-4 ovarian 103% | IGROV1 ovarian 113% | OVCAR-3 ovarian 70.6% | HS 578T breast 105% | NCI/ADR-RES ovarian 102% | BT-549 breast 67.2% | MDA-MB-435 melanoma 99.5% | SW-620 colon 106% | MCF7 breast 93.1% | HCT-116 colon 87.5% | HCC-2998 colon 91.6% | KM12 colon 99.5%

CCNC(=O)C1CCCN1C(=O)C(CCCN=C(N)N)NC(=O)C(CC(C)C)NC(=O)C(CC(C)C)NC(=O)C(Cc1ccc(O)cc1)NC(=O)C(CO)NC(=O)C(Cc1c[nH]c2ccccc12)NC(=O)C(Cc1cnc[nH]1)NC(=O)C1CCC(=O)N1 (stereo unspecified)
inactive: SR leukemia 102% | RPMI-8226 leukemia 33.3% | OVCAR-8 ovarian 95.9% | OVCAR-5 ovarian 87.3% | OVCAR-4 ovarian 91.3% | SK-OV-3 ovarian 98.2% | OVCAR-3 ovarian 125% | HS 578T breast 81.2% | NCI/ADR-RES ovarian 97.8% | T-47D breast 104% | BT-549 breast 113% | MDA-MB-435 melanoma 105% | SW-620 colon 89.4% | MCF7 breast 86.1% | HCT-116 colon 95.2% | HCC-2998 colon 94.4% | KM12 colon 104%

Cc1cccc2cc(/C=C/C(=O)/C=C/c3ccc(Cl)cc3)c(=O)[nH]c12
inactive: OVCAR-8 ovarian 21.8% | OVCAR-5 ovarian 84.8% | OVCAR-4 ovarian 58% | SK-OV-3 ovarian 91.5% | OVCAR-3 ovarian 13.9% | HS 578T breast 50.9% | NCI/ADR-RES ovarian 94.8% | T-47D breast 41.6%
active: SR leukemia 0.572% | RPMI-8226 leukemia 6.05% | BT-549 breast 7.28% | MDA-MB-435 melanoma -32.7% | SW-620 colon 8.48% | MCF7 breast 9.87% | HCT-116 colon -52.7% | HCC-2998 colon -4.78% | KM12 colon 8.42%

O=[N+]([O-])c1cc(S(=O)(=O)OCC2CO2)ccc1Cl (stereo unspecified)
active: SR leukemia 1.01%
inactive: RPMI-8226 leukemia 63.6% | OVCAR-8 ovarian 87.5% | OVCAR-5 ovarian 111% | OVCAR-4 ovarian 106% | IGROV1 ovarian 52.6% | OVCAR-3 ovarian 108% | HS 578T breast 101% | NCI/ADR-RES ovarian 108% | T-47D breast 77.1% | BT-549 breast 91.3% | MDA-MB-435 melanoma 97.7% | SW-620 colon 41.2% | MCF7 breast 75.5% | HCT-116 colon 54% | HCC-2998 colon 107% | KM12 colon 82.6%

O=[N+]([O-])c1ccc(S(=O)(=O)N2CCN(c3ccnc4cc(Cl)ccc34)CC2)c([N+](=O)[O-])c1
inactive: RPMI-8226 leukemia 25.7% | OVCAR-8 ovarian 97.1% | OVCAR-5 ovarian 106% | OVCAR-4 ovarian 95.3% | IGROV1 ovarian 99.5% | OVCAR-3 ovarian 93% | HS 578T breast 89.1% | NCI/ADR-RES ovarian 95.5% | T-47D breast 60.3% | BT-549 breast 97.6% | MDA-MB-435 melanoma 98.1% | SW-620 colon 40.5% | MCF7 breast 52.7% | HCT-116 colon 77.5% | HCC-2998 colon 106% | KM12 colon 103%
active: SR leukemia 3.12%

C=C1C(=O)O[C@H]2[C@H]1CC/C(COC(=O)NCc1ccc(OC)cc1)=C\CC[C@@]1(C)O[C@@H]21
inactive: RPMI-8226 leukemia 25.8% | OVCAR-8 ovarian 21.5% | OVCAR-5 ovarian 78.2% | OVCAR-4 ovarian 41.2% | SK-OV-3 ovarian 84.8% | HS 578T breast 59.2% | NCI/ADR-RES ovarian 86.9% | T-47D breast 17.5% | BT-549 breast 29.7% | MDA-MB-435 melanoma 46.9% | MCF7 breast 15.2% | HCC-2998 colon 83.5% | KM12 colon 73.8%
active: SR leukemia -1.29% | OVCAR-3 ovarian 5.71% | SW-620 colon 1.83% | HCT-116 colon -48.7%

O=C1NCC(c2cc3ccccc3[nH]c2=O)Nc2ccccc21 (stereo unspecified)
inactive: SR leukemia 100% | RPMI-8226 leukemia 106% | OVCAR-8 ovarian 103% | OVCAR-5 ovarian 91.2% | OVCAR-4 ovarian 104% | SK-OV-3 ovarian 89.9% | OVCAR-3 ovarian 111% | HS 578T breast 99.4% | NCI/ADR-RES ovarian 111% | T-47D breast 91% | BT-549 breast 96.3% | MDA-MB-435 melanoma 107% | SW-620 colon 102% | MCF7 breast 103% | HCT-116 colon 92.6% | HCC-2998 colon 104% | KM12 colon 103%

N#Cc1c(NC(=O)c2ccc([N+](=O)[O-])o2)[n+]([O-])c2cc(F)c(F)cc2[n+]1[O-]
inactive: SR leukemia 77.3% | RPMI-8226 leukemia 111% | OVCAR-8 ovarian 68% | OVCAR-5 ovarian 108% | OVCAR-4 ovarian 102% | SK-OV-3 ovarian 129% | OVCAR-3 ovarian 122% | HS 578T breast 158% | NCI/ADR-RES ovarian 102% | BT-549 breast 203% | MDA-MB-435 melanoma 109% | SW-620 colon 128% | MCF7 breast 96.5% | HCT-116 colon 104% | HCC-2998 colon 106% | KM12 colon 98.9%
